Sampled rows, rich in hits. Any-hit rate of the full collection: about 4.1%.
ssDAF-12 act: S. stercoralis DAF-12 nuclear receptor activators, primary screen, cell-based, luminescence, HEK293, GRIP1 co-expression, lit1-tk-luc. Nuclear hormone receptor DAF-12 (Strongyloides stercoralis). HEK293 ssDAF-12/GRIP1 lit1-tk-luc reporter; % of 3 µM dafachronic acid response. activation, % at 6.8 µM. actives 1% (n = 370,000). AID 652126, 2013;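 active means activation above the mean over all tested compounds plus 3 SD, cut at about 0.9% in these data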;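 further: 0% = DMSO-only wells and 100% = 3 µM delta7-dafachronic acid wells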
DAX1 inh-1: DAX1 (NR0B1) inhibitors on StAR promoter, primary screen, cell-based, luminescence, SF-1 (NR5A1), full-length DAX-1 | AID 652010, 2013 | inhibition, % at 6.8 µM | HEK293T StAR-luciferase reporter, SF-1/DAX-1 repression relief | actives 1.1% (n = 370,000);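 active means inhibition above the mean over all tested compounds plus 3 SD, cut at about 3.6% in these data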;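 further: 0% = DAX-1 cells with DMSO and 100% = cells lacking DAX-1 with DMSO; higher inhibition means more luminescence from relief of DAX-1 repression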
hcDAF-12 act: H. contortus DAF-12 nuclear receptor activators, primary screen, cell-based, luminescence, HEK293, lit1-tk-luc reporter | activation, % at 6.8 µM | actives 1.4% (n = 370,000) | AID 652067, 2013 | HEK293 hcDAF-12 lit1-tk-luc reporter; 0% DMSO, 100% Δ7-dafachronic acid;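 active means activation above the mean of all tested compounds plus 3 SD, cut at about 5.5% in these data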;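 further: 100% = response to 3 µM Δ7-dafachronic acid high control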
hgDAF12 agonist: H. glycines DAF-12 receptor agonists, primary screen, cell-based, luminescence, HEK293, GAL4 fusion, UAS-luciferase; Nuclear hormone receptor DAF-12 (Heterodera glycines), GAL4 fusion; HEK293 GAL4-hgDAF12 UAS-luciferase reporter, agonist luminescence; normalized to butyrate control; activation, % at 6.8 µM; actives 1.8% (n = 370,000); AID 687014, 2013;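 active means activation above a cutoff set at the mean of all screened compounds plus 3 SD, cut at about 10% in these data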;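 further: 0% = DMSO wells and 100% = sodium butyrate wells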
DAX1 inh-2: DAX1 (NR0B1) inhibitors, primary screen, cell-based, HEK293, Gal4-DAX1, luciferase luminescence; Nuclear receptor subfamily 0 group B member 1 (Homo sapiens), P51843; HEK293 Gal4-DAX1 luciferase reporter; actives 0.99% (n = 340,000); inhibition, % at 6.75 µM;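 active means inhibition above the mean over all tested compounds plus 3 SD, cut at about 4.2% in these data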;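 further: 0% = DAX1-transfected cells with DMSO and 100% = empty-vector control cells with DMSO; inhibition shows as a rise in luminescence from relieved DAX1 repression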
LXR ag: LXR agonists, Gal4 luciferase reporter, confirmation, counter-screen for hcDAF-12 agonist project, cell-based, luminescence, HEK293, H. contortus campaign; AID 743027, 2013; activation, % at 6.8 µM; shares compounds with hcDAF-12 act; HEK293 Gal4-LXR tk-luc reporter, 24 h; normalized: DMSO 0%, positive control 100%; 3,400 tested, under 10 active;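 active means mean percent activation of the reporter above a cutoff set as the average over tested compounds plus their standard deviation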
Target sequence (P55055 whole entry, looked up, the tested form may be a part): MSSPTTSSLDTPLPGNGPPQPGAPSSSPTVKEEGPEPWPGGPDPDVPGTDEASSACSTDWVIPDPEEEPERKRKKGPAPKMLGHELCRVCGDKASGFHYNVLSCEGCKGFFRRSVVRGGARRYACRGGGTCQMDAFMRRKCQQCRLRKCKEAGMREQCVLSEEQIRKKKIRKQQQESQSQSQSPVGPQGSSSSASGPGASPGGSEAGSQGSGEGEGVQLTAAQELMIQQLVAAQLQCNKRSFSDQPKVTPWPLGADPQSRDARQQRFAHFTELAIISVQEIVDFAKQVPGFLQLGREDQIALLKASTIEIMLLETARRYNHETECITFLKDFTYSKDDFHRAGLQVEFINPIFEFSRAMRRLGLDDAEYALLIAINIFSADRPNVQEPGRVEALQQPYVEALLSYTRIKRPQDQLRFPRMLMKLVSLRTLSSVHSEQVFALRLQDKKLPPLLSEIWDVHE
hcDAF12 ag: H. contortus DAF-12 receptor agonists, confirmation, cell-based, luminescence, HEK293, lit1-tk-luc, triplicate | HEK293 hcDAF-12 lit1-tk-luc reporter; % of Δ7-dafachronic acid response | activation, % at 6.8 µM | shares compounds with hcDAF-12 act | actives 61% (n = 3,400);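 active means mean activation across triplicate tests above the threshold derived from the earlier primary screen, cut at about 5.5% in these data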;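 further: 0% = DMSO only wells and 100% = 3 µM Δ7-dafachronic acid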
hgDAF12 conf: H. glycines DAF-12 receptor agonists, confirmation, cell-based, luminescence, HEK293, GAL4-LBD fusion | shares compounds with hgDAF12 agonist | activation, % at 6.8 µM | HEK293 GAL4-hgDAF12 luciferase reporter, agonist mode; percent of butyrate response | actives 80% (n = 3,300);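 active means mean activation over triplicate wells above the hit cutoff derived from the earlier primary screen, cut at about 11% in these data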;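 further: 0% = DMSO low control and 100% = 2 mM sodium butyrate high control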
LXR ag 2: LXR agonists, Gal4 luciferase reporter, confirmation, counter-screen for hgDAF-12 agonist project, cell-based, luminescence, HEK293, H. glycines campaign; AID 743051, 2013; 3,300 tested, under 10 active; activation, % at 6.8 µM; shares compounds with hgDAF12 agonist; 24 h;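 active means mean activation of the triplicate above a set limit carried over from the primary screen, none filed active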
* hit, by the source's call; nt = not tested or not shown.

SMILES	ssDAF-12 act	DAX1 inh-1	hcDAF-12 act	hgDAF12 agonist	DAX1 inh-2	LXR ag	hcDAF12 ag	others
Cc1cc(O)c2c(c1)C(=O)[C@@]13C(=C2O)C(=O)[C@H]2C(O)[C@@H]1[C@H]1C(O)[C@@H]3C(=O)C3=C(O)c4c(O)cc(C)cc4C(=O)[C@@]312 (stereo partly drawn)	-1	-5	-3	-11	nt	nt	nt
CC(Cc1ccc(O)cc1)NCC(O)c1ccc(O)c(O)c1 (stereo not drawn)	-2	3	-4	-1	2	nt	nt
CC(C)CN1Cc2cc(-c3ccccc3)ccc2-n2nncc2C1	-1	2	0	3	nt	nt	nt
COc1ccc2[nH]c(C)c(CCNCc3cc(OC)c(OC)c(OC)c3)c2c1	-2	-1	-1	-2	0	nt	nt
CNC(=O)Oc1c(C)[nH]ccc1=O	0	0	-1	1	0	nt	nt
CCCCn1c(=O)c(C(=O)Nc2ccccc2F)c(O)c2ccccc21	0	0	7.0*	0	0	0	6.1*
c1ccc(Cn2nnnc2C2CN=C(c3ccccc3)c3ccccc3N2)cc1 (stereo not drawn)	-1	0	0	-1	nt	nt	nt
Cc1ccc(-c2nn(Cc3ccccc3)cc2C=O)cc1	0	3	9.4*	8	2	0	4
Cc1cc(C(=O)CS(=O)(=O)c2ccccc2)cc(C)c1OC(=O)N(C)C	0	4.0*	4	14*	3	nt	nt	hgDAF12 conf=9;LXR ag 2=1
CCCCn1c(=O)c(C(=O)Nc2ccsc2C(=O)OC)c(O)c2ccccc21	0	1	7.2*	3	0	0	5
COc1cc(CNCCc2c[nH]c3ccccc23)cc(OC)c1	-1	0	8.5*	0	1	0	1
CN1C(=O)NC(=O)C(C)(C2=CCCCC2)C1=O (stereo not drawn)	-1	3.9*	5	22*	3	nt	nt	hgDAF12 conf=13*;LXR ag 2=0
COc1ccc2c(c1)NP(=S)(Oc1ccccc1)N2 (stereo not drawn)	0	1	5	13*	4	nt	nt	hgDAF12 conf=8;LXR ag 2=0
CCC(N)Cc1c[nH]c2ccccc12 (stereo not drawn)	0	0	7.2*	-1	0	0	5
COc1ccc2c3c([nH]c2c1)C(C)NCC3 (stereo not drawn)	-1	0	2	-1	-1	nt	nt
COc1ccc(-c2cc(=Nc3cccc(C(=O)O)c3)c3cc(C)ccc3o2)cc1	0.9*	3	5	19*	-1	nt	nt	hgDAF12 conf=19*;LXR ag 2=1
COP(=O)(C#Cc1ccccc1)C(O)c1ccc(Br)cc1 (stereo not drawn)	-1	0	-1	0	1	nt	nt

Compound activity deposited in PubChem by The Scripps Research Institute Molecular Screening Center.
